Results filed as inconclusive are left out. The source made the active and inactive calls. Calls follow the shape of the dose curve; as a rule, active = well fitted inhibition curve with a large enough effect; inconclusive = small, poorly fitted or top-dose-only effect; inactive = flat fitted curve, though single readings scatter.
Experiments:
Assay in all cases: qHTS profiling for inhibitors of Plasmodium falciparum proliferation (AID 504749); also: nearly all actives have a fitted effect of over 60% in size
Details in all cases: P. falciparum in erythrocytes, SYBR Green DNA, 72 h; series mostly up to 28.7 µM
CP262 = system: CP262
Method in brief: (§1)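 Each compound contacts P. falciparum-infected red blood cells for 72 h at 37 C; lysis buffer (Tris, EDTA, saponin, Triton X, SYBR Green I) is added and fluorescence measured next morning; values normalized to controls.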

CP265 = system: CP265
Method in brief: as §1

CP266 = system: CP266
Method in brief: as §1

CP268 = system: CP268
Method in brief: as §1

CP269 = system: CP269
Method in brief: as §1

CP286 = system: CP286
Method in brief: as §1

CP291 = system: CP291
Method in brief: as §1

CP297 = system: CP297
Method in brief: as §1

CP305 = system: CP305
Method in brief: as §1

CP315 = system: CP315
Method in brief: as §1

CP325 = system: CP325
Method in brief: as §1

CP335 = system: CP335
Method in brief: as §1

DIV14 = system: DIV14
Method in brief: as §1

DIV17 = system: DIV17
Method in brief: as §1

DIV30 = system: DIV30
Method in brief: as §1

Dd2 = system: Dd2
Method in brief: as §1

ECU = system: ECU
Method in brief: as §1

FAB9 = system: FAB9
Method in brief: as §1

GB4 = system: GB4
Method in brief: as §1

HB3 = system: HB3
Method in brief: as §1

ICS = system: ICS
Method in brief: as §1

JCK = system: JCK
Method in brief: as §1

N140 = system: N140
Method in brief: as §1

P93_24 = system: P93_24
Method in brief: as §1

P94_40 = system: P94_40
Method in brief: as §1

PAD = system: PAD
Method in brief: as §1

PC15 = system: PC15
Method in brief: as §1

PC26 = system: PC26
Method in brief: as §1

PC49 = system: PC49
Method in brief: as §1

SC27B = system: SC27B
Method in brief: as §1

TAB109 = system: TAB109
Method in brief: as §1

TAB113 = system: TAB113
Method in brief: as §1

TAB165 = system: TAB165
Method in brief: as §1

W2 = system: W2
Method in brief: as §1

Measured: Potency
Potency is read from the fitted curve at half-maximal effect.

CC[C@]1([C@H]2O[C@@H]([C@@H]3O[C@](O)(CO)[C@@H](C)C[C@H]3C)C[C@H]2C)CC[C@@H]([C@]2(C)CC[C@@]3(C[C@@H](O)[C@@H](C)[C@@H]([C@H](C)[C@H](OC)[C@H](C)C(=O)O)O3)O2)O1
active: CP262 26.9 nM | CP265 31.6 nM | CP266 53.6 nM | CP268 37.9 nM | CP269 33.8 nM | CP286 22.4 nM | CP291 19 nM | CP297 33.8 nM | CP305 33.8 nM | CP315 33.8 nM | CP325 30.1 nM | CP335 19 nM | DIV14 33.8 nM | DIV17 26.9 nM | DIV30 37.9 nM | Dd2 39.8 nM | ECU 50.1 nM | FAB9 70.8 nM | GB4 26.9 nM | HB3 44.7 nM | ICS 20 nM | JCK 70.8 nM | N140 39.8 nM | P93_24 44.7 nM | P94_40 25.1 nM | PAD 63.1 nM | PC15 56.2 nM | PC26 23.9 nM | PC49 70.8 nM | SC27B 50.1 nM | TAB109 31.6 nM | TAB113 50.1 nM | TAB165 112 nM | W2 19 nM

From PubChem BioAssay (NCATS)
